Assay outcomes: PubChem BioAssay, several laboratories
Rows were chosen to be rich in hits. Some 2.7% of all compounds tested hit in one or more screens of this group.
CF NFkB inh: inhibitors of cystic fibrosis induced NF-kB. 0.86% of 360,000 active. KKLEB NF-kB-GFP reporter, PAF-induced, GFP fluorescence overnight. inhibition, % at 5 µM;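 active = at least 50% inhibition at 5 µM, scaled per plate between neutral and stimulator controls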;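 note: PAF is a Pseudomonas aeruginosa culture filtrate used as stimulus; plate controls were PAF-stimulated DMSO wells for no effect and unstimulated DMSO wells for full effect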
Peg3 prom inh-1: inhibitors of Peg3 promoter. HeLa PEG-Prom luciferase reporter, luminescence, overnight. inhibition, % at 20 µM. 1.7% of 360,000 active;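 active = inhibition of at least 50% at 20 µM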
HIF-2a block: HIF-2a inhibition | inhibition, % at 18.8 µM | 0.72% of 360,000 active | 786-0 RCC cells HIF-2a reporter, luciferase luminescence, overnight;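 active = inhibition of the luminescence signal of 40% or more relative to plate controls, in a single-dose primary screen at 18.75 µM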
MITF TRPM1 inh: reduces MITF-dependent TRPM1 promoter luciferase signal; SK-MEL-5 TRPM1 promoter luciferase, 24 h; inhibition, % at 12.5 µM; 0.83% of 330,000 active; AID 488899;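 active = mean inhibition across replicates of 60% or more, whatever share of single replicates reaches that level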
Shn3 3UTR inh: inhibitors of Schnurri-3 3'UTR reporter in osteoblasts. inhibition, % at 12.5 µM. Clone20 osteoblast Shn3 3'UTR firefly luciferase, 24 h. 0.52% of 360,000 active;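 active = mean inhibition of at least 75% with every replicate also reaching 75%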;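 note: 0% = median of neutral control wells and 100% = pilot-screen positive control compound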
KKLEB cytotox: counter-screen for CF NF-kB inhibitors: cytotoxicity; KKLEB CF airway cells viability, ATPlite luminescence, overnight; active compounds read low; cells stimulated with P. aeruginosa culture filtrate; 0.36% of 360,000 active; activity change (cytotoxicity), % at 5 µM;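 active = corrected activity change at or below -50% at 5 µM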
Peg3 prom inh-2: Peg3 promoter inhibition confirmation; shares compounds with Peg3 prom inh-1; HeLa PEG-Prom luciferase reporter, luminescence, overnight; inhibition, % at 20 µM; 84% of 1,300 active; AID 602417;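 active = at 20 µM dose, 40% or more inhibition averaged across four replicates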
* hit, by the source's call.

`COC(=O)c1cc(NC(=O)/C=C/c2ccc3c(c2)OCO3)cc(C(=O)OC)c1` gave CF NFkB inh -13, Peg3 prom inh-1 19, HIF-2a block 22, MITF TRPM1 inh -2, Shn3 3UTR inh 22 and KKLEB cytotox -8.
COc1ccccc1CN1C(=NC(=O)CCC2CCCC2)SC2CS(=O)(=O)CC21 (centres undefined) was read as CF NFkB inh -9, Peg3 prom inh-1 24, HIF-2a block 21, MITF TRPM1 inh 8, Shn3 3UTR inh 1 and KKLEB cytotox -28.
Screening C(=C\c1ccc2ccccc2n1)/c1ccccc1 returned CF NFkB inh -26, Peg3 prom inh-1 -4, HIF-2a block -3, MITF TRPM1 inh 58, Shn3 3UTR inh 43 and KKLEB cytotox -43.
Screening Cc1ccc(C(=O)N(C)CCOc2ccccc2)cc1S(=O)(=O)N1CCOCC1 returned CF NFkB inh -10, Peg3 prom inh-1 -4, HIF-2a block 6, MITF TRPM1 inh -1, Shn3 3UTR inh -9 and KKLEB cytotox -2.
Screening O=C(Cn1cnc2sc3c(c2c1=O)CCCC3)NCC(=O)Nc1c(F)cc(F)cc1Br returned CF NFkB inh -2, Peg3 prom inh-1 7, HIF-2a block 4, MITF TRPM1 inh 0, Shn3 3UTR inh -12 and KKLEB cytotox -5.
Screening O=C(NNC(=O)C1CCN(c2ncccn2)CC1)c1ccncc1 returned CF NFkB inh 1, Peg3 prom inh-1 4, HIF-2a block 12, MITF TRPM1 inh 14, Shn3 3UTR inh -2 and KKLEB cytotox 2.
Screening COc1ccc2sc(N(CCCN(C)C)C(=O)c3ccc(S(=O)(=O)N4CCCc5ccccc54)cc3)nc2c1 returned CF NFkB inh 5, Peg3 prom inh-1 84*, HIF-2a block -50, MITF TRPM1 inh 77*, Shn3 3UTR inh 11, KKLEB cytotox -15 and Peg3 prom inh-2 96*.
`Nc1c(C(=O)Nc2cccc(C(=O)O)c2)sc2nc3c(cc12)CCCC3` gave CF NFkB inh 13, Peg3 prom inh-1 69*, HIF-2a block 77*, MITF TRPM1 inh 80*, Shn3 3UTR inh 32, KKLEB cytotox -17 and Peg3 prom inh-2 55*.
Oc1[nH]c2ccc(Br)cc2c1N=NC(=S)Nc1ccc(F)cc1 was read as CF NFkB inh -3, Peg3 prom inh-1 65*, HIF-2a block 22, MITF TRPM1 inh 27, Shn3 3UTR inh 20, KKLEB cytotox 14 and Peg3 prom inh-2 67*.
`CCN1C(=O)C(=Cc2cccc(OC)c2Oc2ccc([N+](=O)[O-])cc2[N+](=O)[O-])SC1=S` gave CF NFkB inh 88*, Peg3 prom inh-1 108*, HIF-2a block 6, MITF TRPM1 inh 88*, Shn3 3UTR inh 99*, KKLEB cytotox -84* and Peg3 prom inh-2 72*.
Screening Cc1cc(C)c2c(N)c(C(=O)Nc3ncc(C)s3)sc2n1 returned CF NFkB inh -4, Peg3 prom inh-1 101*, HIF-2a block 87*, MITF TRPM1 inh 88*, Shn3 3UTR inh 76, KKLEB cytotox -69* and Peg3 prom inh-2 89*.
Screening Cc1cc(N2CCN(C(=O)Nc3ccc(F)cc3F)CC2)c2ccccc2n1 returned CF NFkB inh 0, Peg3 prom inh-1 9, HIF-2a block 17, MITF TRPM1 inh -4, Shn3 3UTR inh 24 and KKLEB cytotox -4.
For Cc1ccc(OCC(=O)c2cc(C)n(-c3ccccc3)c2C)c([N+](=O)[O-])n1 the results were CF NFkB inh 22, Peg3 prom inh-1 80*, HIF-2a block 84*, MITF TRPM1 inh 37, Shn3 3UTR inh 49, KKLEB cytotox 3 and Peg3 prom inh-2 80*.
Screening CC(C)(C)OC(=O)COc1cc(F)ccc1[N+](=O)[O-] returned CF NFkB inh 4, Peg3 prom inh-1 -4, HIF-2a block 7, MITF TRPM1 inh -1, Shn3 3UTR inh 4 and KKLEB cytotox 4.
Screening CCn1c2ccccc2c2cc(NC(=O)C(C)OC(=O)c3ccc(NC(=O)CC#N)cc3)ccc21 (centres undefined) returned CF NFkB inh 45, Peg3 prom inh-1 67*, HIF-2a block 2, MITF TRPM1 inh 46, Shn3 3UTR inh 16, KKLEB cytotox -65* and Peg3 prom inh-2 55*.
For CSc1ncccc1C(=O)OC(C)C(=O)Nc1cccc(S(=O)(=O)N2CCOCC2)c1 (centres undefined) the results were CF NFkB inh 4, Peg3 prom inh-1 7, HIF-2a block 15, MITF TRPM1 inh 1, Shn3 3UTR inh 7 and KKLEB cytotox -13.
`CCOC(=O)c1c(C)n(C)c2ccc(OC)c(NC(=O)CCN3CCC(Cc4ccccc4)CC3)c12` gave CF NFkB inh 8, Peg3 prom inh-1 -3, HIF-2a block 7, MITF TRPM1 inh -3, Shn3 3UTR inh 3 and KKLEB cytotox 14.
Screening Cc1ccc2cccc(NC(=O)C(F)(F)F)c2n1 returned CF NFkB inh 6, Peg3 prom inh-1 1, HIF-2a block 3, MITF TRPM1 inh 13, Shn3 3UTR inh -14 and KKLEB cytotox -11.
Screening Cc1ccc([N+](=O)[O-])cc1NC(=O)c1cccnc1 returned CF NFkB inh -12, Peg3 prom inh-1 15, HIF-2a block 17, Shn3 3UTR inh -5 and KKLEB cytotox -2.
Screening CC(C)c1ccc(NC(=O)CSc2nc(-c3ccccc3F)nc3nc[nH]c23)cc1 returned CF NFkB inh 10, Peg3 prom inh-1 60*, HIF-2a block 18, MITF TRPM1 inh 5, Shn3 3UTR inh 12, KKLEB cytotox 1 and Peg3 prom inh-2 25.
Screening COc1ccc2c(C#CCCO)c(-c3ccc(S(C)(=O)=O)cc3)sc2c1 returned CF NFkB inh 7, Peg3 prom inh-1 50*, HIF-2a block 10, MITF TRPM1 inh -2, Shn3 3UTR inh -9, KKLEB cytotox -19 and Peg3 prom inh-2 42*.
Cc1ccc2[nH]c3c(c2c1)CCCC3NC(=O)CCl (centres undefined) was read as CF NFkB inh 62*, Peg3 prom inh-1 82*, HIF-2a block 12, MITF TRPM1 inh 55, Shn3 3UTR inh 24, KKLEB cytotox -65* and Peg3 prom inh-2 89*.
Screening CCCCn1c(=NC(C)=O)c(C#N)cc2c(=O)n3cccc(C)c3nc21 returned CF NFkB inh -173, Peg3 prom inh-1 20, HIF-2a block 11, MITF TRPM1 inh -2, Shn3 3UTR inh 29 and KKLEB cytotox -1.
For Cc1cc(C(=O)NCCCN(C)C)c2ccccc2n1 the results were CF NFkB inh 14, Peg3 prom inh-1 9, HIF-2a block 16, MITF TRPM1 inh -20, Shn3 3UTR inh 5 and KKLEB cytotox -4.
